Tau fibril FP – inhibitors of human tau fibril formation; P10636; K18 P301L tau heparin fibrillization, Alexa594 FP, 6 h; Potency, µM (doses to about 57.7 µM), hits mostly inhibitors; actives 0.39% (n = 280,000); note: nearly all actives have a fitted effect of over 55% in size
Target sequence (P10636 561-689 P618L limits assumed): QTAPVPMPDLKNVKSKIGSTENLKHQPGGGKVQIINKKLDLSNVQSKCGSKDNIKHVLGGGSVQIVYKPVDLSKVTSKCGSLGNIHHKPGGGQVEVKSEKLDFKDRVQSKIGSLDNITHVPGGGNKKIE
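FP of Alexa 594-tau after heparin (20 uM) induction. Substrate: human K18 P301L, 15 uM unlabeled, 0.24 uM labeled. Buffer 100 mM sodium acetate pH 7. 6 hr, 37 C.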
PNC assembly inh – perinucleolar compartment assembly inhibition; activity change (PNC), negative = inhibition, % at 10 µM; actives 3.1% (n = 140,000); PC3M PTB-GFP, PNC prevalence imaging, 16 h; active compounds read low; AID 2417;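 active = readout at or below -70, meaning at least 70% loss of cells showing the perinucleolar compartment, a nuclear body marking cancer cells; inconclusive = readout between -30 and a set limit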
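Read-out is percentage of cells bearing a perinucleolar compartment, from automated 20x imaging of fixed, Hoechst-stained PC3M PTB-GFP cells. Cells were seeded 4 h, then exposed 16 h to compound (23 nl of library stock) in duplicate plates.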
NPSR antag – neuropeptide S receptor (human) antagonism, cAMP. Q6W5P4. CHO-NPSR cells, cAMP TR-FRET, antagonist mode. Potency, µM (series often up to 38.3 µM), usual class: inhibitors. actives 1% (n = 220,000); note: nearly all actives have a fitted effect of over 50% in size
Target sequence (Q6W5P4 whole entry, looked up): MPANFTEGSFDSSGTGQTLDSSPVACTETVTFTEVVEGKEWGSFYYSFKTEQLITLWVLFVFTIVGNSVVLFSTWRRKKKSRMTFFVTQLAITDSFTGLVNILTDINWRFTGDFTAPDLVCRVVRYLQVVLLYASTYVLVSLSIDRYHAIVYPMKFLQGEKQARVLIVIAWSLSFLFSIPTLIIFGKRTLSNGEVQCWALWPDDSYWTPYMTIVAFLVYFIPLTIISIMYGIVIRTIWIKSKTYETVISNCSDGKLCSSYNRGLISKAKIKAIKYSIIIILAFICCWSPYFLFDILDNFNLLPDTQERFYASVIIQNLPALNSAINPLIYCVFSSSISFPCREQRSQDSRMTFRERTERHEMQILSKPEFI
Tau fibril ThT – tau fibrillization inhibition (ThT binding). P10636. AID 1460. Potency, µM (highest dose often 57.4 µM), actives largely listed as inhibitors. recombinant tau K18 P301L, heparin-induced fibrillization, ThT fluorescence. actives 2.1% (n = 270,000); note: nearly all actives have a fitted effect of over 55% in size
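K18 P301L tau (15 uM + 0.24 uM Alexa 594-tagged), heparin 20 uM, NaOAc pH 7, 6 h 37 C; ThT 30 uM, 1 h RT, ex 450/em 510 nm.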
KDM4E inh – blocks human JMJD2E demethylase activity; Potency, µM (highest dose often 57.1 µM), hits mostly inhibitors; actives 1.6% (n = 230,000); B2RXH2; JMJD2E catalytic domain, FDH-coupled NADH fluorescence (FDH is formaldehyde dehydrogenase); note: nearly all actives have a fitted effect of over 50% in size
Tau fluor counter – counter-screen for tau fibril formation inhibitors; actives 0.93% (n = 280,000); tau K18 P301L Alexa594 fluorescence, heparin fibrillization; Potency, µM (series often up to 57.7 µM); AID 1463; note: nearly all actives have a fitted effect of over 55% in size
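Human tau K18 P301L (15 uM unlabeled, 0.24 uM Alexa 594-labeled) in 100 mM sodium acetate pH 7 with 20 uM heparin, 6 hr at 37 C. ThT 30 uM added, 1 hr ambient; Alexa 594 FP and total fluorescence read at 555/632 nm.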
Tau fibril TEM – Inhibits tau K18 fibrillization by TEM grading; shares compounds with Tau fibril ThT; recombinant tau K18 P301L fibrillization, TEM grading; active compounds read high; fibril grade (0 = clumped fibrils, 4 = only tiny pieces) (concentration not given with the values); actives 70% (n = 45);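 active = compounds whose electron micrographs showed tau fibrils broken into shorter filaments or fragments, graded high on fibril breakup; inconclusive = micrographs gave an unclear fibril picture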
tau sediment – tau fibrillization inhibition by sedimentation | shares compounds with Tau fibril ThT | recombinant tau K18 P301L (four-repeat tau fragment), sedimentation SDS-PAGE densitometry | inhibition, % at 100 µM | actives 50% (n = 110) | AID 1720; in the data active = inhibition above about 40%; inconclusive = no clear call, values can overlap the other calls; inactive = below about 18%
Each line names hits and unclear results; the compound was inactive in the other large screens (follow-up assays come after a bar, where shown); [ ] = remark or other dose. In the library only some 5.1% were active in any assay of this set; here they are far more common. Unless noted, calls come from the whole dose curve; as a rule, active = well fitted curve in the direction sought with a large enough effect; inconclusive = small, poorly fitted or top-dose-only effect, or another doubt; inactive = no such curve, though single readings can be large; an effect the other way counts as inactive or inconclusive.

COc1ccc2c(c1)c(CC(=O)Nc1c(C)cccc1C)c(C)n2C(=O)c1ccc(Cl)cc1	none (no result: PNC assembly inh, NPSR antag, KDM4E inh)
COCCN=c1scc(-c2ccco2)n1/N=C/c1ccc(O)c(O)c1O	Tau fibril FP 25µM, Tau fibril ThT 13µM, KDM4E inh 22µM, Tau fluor counter inconclusive (no result: PNC assembly inh)
O=C(NCCCO)Nc1ccc2nc(-c3ccco3)c(-c3ccco3)nc2c1	Tau fibril FP inconclusive, PNC assembly inh inconclusive, Tau fibril ThT inconclusive, KDM4E inh inconclusive, Tau fluor counter 7.1µM[quencher] | Tau fibril TEM 4.5 | tau sediment 74
Cc1ccc(NC(=O)N2CCN(c3ccccn3)CC2)cc1	PNC assembly inh inconclusive, Tau fibril ThT inconclusive, KDM4E inh inconclusive | tau sediment inactive
CC(=O)c1c(C)[nH]c(C2=NNC(=NC(C)(C)C)SC2)c1C	Tau fibril FP inconclusive, Tau fibril ThT inconclusive, KDM4E inh inconclusive (no result: PNC assembly inh)
CCN(Cc1ccccc1)C(=O)Cn1c(=O)n(-c2ccc(Cl)c(Cl)c2)c(=O)c2c(C)c(C(=O)N(C)C)sc21	none (no result: PNC assembly inh, NPSR antag, KDM4E inh)
COc1ccc(NC(=O)Cn2c(=O)n(-c3cc(C)cc(C)c3)c(=O)c3oc4ccccc4c32)cc1OC	none (no result: PNC assembly inh, NPSR antag, KDM4E inh)
CCCCC/C=C\C\C=C/C=C/C=C/[C@@H](SC[C@H](N)C(=O)NCC(=O)O)[C@@H](O)CCCC(=O)O	none (no result: PNC assembly inh, NPSR antag, KDM4E inh)
CCc1nnc(NS(=O)(=O)c2ccc(NS(=O)(=O)c3ccc(NC(C)=O)cc3)cc2)s1	PNC assembly inh inconclusive
COC(=O)CN1C(=O)S/C(=C/c2ccc(N3CCCCC3)o2)C1=O	Tau fibril FP inconclusive, NPSR antag inconclusive, Tau fibril ThT 25µM, KDM4E inh inconclusive
CCOC(=O)c1nn(-c2ccc(OC)cc2)c(=O)c2c(N)scc12	Tau fibril FP inconclusive, PNC assembly inh inconclusive, Tau fibril ThT 8.9µM, KDM4E inh inconclusive, Tau fluor counter inconclusive | Tau fibril TEM 2 | tau sediment 66
CCc1cccc(C)c1NC(=O)Cn1ncc2c3ccccc3n(Cc3ccccc3)c2c1=O	none (no result: PNC assembly inh, NPSR antag, KDM4E inh)
COc1c2c(nc3occc13)C(CC=C(C)C)(OC)C(O)CC2 (stereo unspecified)	PNC assembly inh -100
CCOC(=O)c1c(C)[nH]c(C)c1S(=O)(=O)N1CCCC(C(=O)NCc2cccc(OC)c2)C1 (stereo unspecified)	none (no result: PNC assembly inh, NPSR antag, KDM4E inh)
Cc1ccc(-c2csc3ncnc(OCC(=O)NC(=O)NCc4ccco4)c23)cc1	Tau fibril FP inconclusive, PNC assembly inh -125, Tau fibril ThT inconclusive
Cc1cccc(S(=O)(=O)c2cn(Cc3ccccc3)c3cc(N4CCCCC4)c(F)cc3c2=O)c1	none (no result: PNC assembly inh, NPSR antag, KDM4E inh)
O=[N+]([O-])c1ccccc1C1Nc2cccc3cccc(c23)N1	PNC assembly inh inconclusive, Tau fibril ThT inconclusive, KDM4E inh inconclusive, Tau fluor counter inconclusive
Cc1ccccc1NC(=O)c1cccc2nc3ccccc3nc12	Tau fibril FP inconclusive, Tau fibril ThT 8.9µM, Tau fluor counter inconclusive
CCN(CC)c1ccc(N)cc1S(=O)(=O)Nc1ccccc1OC	Tau fibril FP inconclusive, Tau fibril ThT 25µM (no result: PNC assembly inh)
CS(=O)(=O)N(Cc1ccccc1)c1ccc(C(=O)Nc2cccc(Cl)c2)cc1	Tau fibril FP inconclusive, Tau fluor counter inconclusive (no result: PNC assembly inh, NPSR antag, KDM4E inh)
COC(=O)c1ccc(Nc2cc(C)nc(-c3ccccc3O)n2)cc1	Tau fibril FP inconclusive, NPSR antag inconclusive, Tau fluor counter inconclusive
COc1ccc(NC(=O)Cn2cc(S(=O)(=O)N3CCN(c4ccccc4F)CC3)c3ccccc3c2=O)cc1Cl	Tau fibril FP 13µM (no result: PNC assembly inh, NPSR antag, KDM4E inh) | tau sediment inactive
Cc1cc(C(=O)Oc2ccccc2C(=O)O)c(C)o1	PNC assembly inh -100.0
CC(C)(C)c1ccc(NC(=O)N2CCN(c3ccc([N+](=O)[O-])cn3)CC2)cc1	Tau fibril FP inconclusive, Tau fibril ThT inconclusive, Tau fluor counter inconclusive (no result: PNC assembly inh) | tau sediment inactive
